RORg inh: qHTS for inhibitors of ROR gamma transcriptional activity; hit rate 5.4% among 310,000; Nuclear receptor ROR-gamma (Mus musculus), P51450; Drosophila S2 Gal4-RORgamma UAS-luciferase reporter, 20 h; Potency, µM (top dose mostly 53.6 µM), usual class: inhibitors; note: nearly all actives have a fitted effect of over 60% in size
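Drosophila Schneider cells stably carrying a metallothionein-driven Gal4 DBD–ROR gamma fusion and a UAS-Photinus luciferase reporter were exposed to compound for 1 hr, then induced with copper sulfate (700 uM final) for 20 hr at ambient temperature before luminescence reading.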
GLP-1R inv ag: qHTS of GLP-1 Receptor Inverse Agonists (Inhibition Mode); HEK293 GLP-1R CRE-luciferase, luminescence, 24 h; GLP-1R form is constitutively active; AID 624417, 2012; Glucagon-like peptide 1 receptor (Homo sapiens), P43220; Potency, µM (highest dose often 38.3 µM), hits mostly inhibitors; hit rate 1.6% among 410,000; note: nearly all actives have a fitted effect of over 55% in size
Target sequence (P43220 whole entry, looked up): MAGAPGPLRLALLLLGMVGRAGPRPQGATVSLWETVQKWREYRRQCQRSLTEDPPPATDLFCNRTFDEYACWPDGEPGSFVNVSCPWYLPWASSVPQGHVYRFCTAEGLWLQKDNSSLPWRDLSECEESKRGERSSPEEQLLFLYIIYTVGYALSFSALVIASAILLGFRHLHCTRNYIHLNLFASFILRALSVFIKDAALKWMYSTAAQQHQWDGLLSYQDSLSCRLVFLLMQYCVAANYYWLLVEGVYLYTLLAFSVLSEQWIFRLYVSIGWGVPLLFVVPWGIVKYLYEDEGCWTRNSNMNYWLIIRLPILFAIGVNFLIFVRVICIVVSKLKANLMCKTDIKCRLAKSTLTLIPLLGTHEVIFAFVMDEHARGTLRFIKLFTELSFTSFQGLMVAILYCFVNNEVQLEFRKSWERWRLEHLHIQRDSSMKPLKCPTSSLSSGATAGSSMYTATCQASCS
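GLP-1R inverse agonism mode: basal reporter luminescence in engineered HEK293 cells measured after one day of compound exposure at 37 deg C, with a 12 min room-temperature detection step.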
GLP1R ag: qHTS of GLP-1 Receptor Agonists; Potency, µM (highest dose often 45.6 µM), hits mostly activators; hit rate 0.007% among 380,000; HEK293 GLP-1R CRE-luciferase, luminescence, 4-6 h; cells express a hypersensitive GLP-1R form; Glucagon-like peptide 1 receptor (Homo sapiens), P43220
VP16 counter: VP16 counterscreen qHTS for inhibitors of ROR gamma transcriptional activity. Drosophila S2 Gal4-VP16 UAS-luciferase, luminescence, 20 h. Potency, µM (series often up to 53.6 µM), hits mostly inhibitors. hit rate 3.5% among 310,000;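 note: Gal4-VP16 expression switched on by copper sulfate through the metallothionein promoter; nearly all actives have a fitted effect of over 50% in size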
GLP1R cytotox: qHTS of GLP-1 Receptor Inverse Agonists: Cytotox Screen | HEK293 cAMP-luciferase reporter cells, luminescence, 24 h | Potency, µM (series often up to 38.3 µM), actives largely listed as inhibitors | hit rate 0.13% among 410,000 | AID 624418, 2012;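 note: loss of luciferase light is scored as toxicity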
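Step one: seed cells (200 cells/uL, DMEM with 10% Nu serum, 1% pen-strep). Step two: 12-hour incubation at 37 deg C. Step three: pin 23 nL compound, incubate 24 hr. Step four: add luciferase reagent, read luminescence 12 min later.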
Numbers stand for hits; - = inactive; ? = inconclusive; . = no result given; [ ] = remark or other dose. Compounds with a hit are over-represented: about 5.9% of the library has one in this group of screens. Calls come from the whole dose curve; as a rule, active = well fitted curve in the direction sought with a large enough effect; inconclusive = small, poorly fitted or top-dose-only effect, or another doubt; inactive = no such curve, though single readings can be large; an effect the other way counts as inactive or inconclusive.

SMILES | RORg inh | GLP-1R inv ag | GLP1R ag | VP16 counter | GLP1R cytotox
O=C(c1ccccc1)N(Cc1ccc(F)cc1)Cc1nc2ccccc2c(=O)[nH]1 | 3.5µM | - | - | ? | ?
CCOC(=O)C1=C(CN(CC)Cc2ccccc2)NC(=O)NC1c1ccc(OC)cc1 (stereo not drawn) | . | ? | . | . | -
COC(=O)C(C)Nc1cccc(Br)c1 (stereo not drawn) | - | - | - | - | -
Cc1cccc(N=Nc2ccc(O)c3ncccc23)c1 | 0.11µM | - | - | 0.035µM | -
CCOC(=O)C1=C(CNCCOc2ccc(OC)cc2)NC(=O)NC1c1ccc2c(c1)OCO2 (stereo not drawn) | - | - | - | - | -
O=C/C(=C\Nc1ccccn1)c1nc2cc(Cl)ccc2o1 | 5.6µM | - | - | 10µM | -
Cc1cc(NC(=O)c2c(F)cccc2F)n(-c2nc3ccccc3[nH]2)n1 | 3.5µM | ? | - | 6.3µM | ?
Oc1ccc(Br)cc1-c1cc(-c2ccccc2Cl)[nH]n1 | 2.8µM | ? | - | - | -
Cc1ccc(N/C(SCc2ccccc2C)=C(/C#N)C(=O)NCc2ccco2)cc1C | - | ? | - | - | -
CSCC[C@H](NC(=O)CNC(=O)CNC(=O)[C@H](CO)NC(=O)[C@H](CCCNC(=N)N)NC(=O)[C@H](CO)NC(=O)[C@H](CC(C)C)NC(=O)[C@H](CC(C)C)NC(=O)CNC(=O)[C@H](C)NC(=O)[C@H](CC(C)C)NC(=O)[C@H](CCCNC(=N)N)NC(=O)[C@H](Cc1cnc[nH]1)NC(=O)[C@@H](NC(=O)[C@@H](N)C(C)C)[C@@H](C)O)C(=O)N[C@H](C(=O)N[C@@H](CCCCN)C(=O)N[C@@H](CO)C(=O)N[C@@H](CC(N)=O)C(=O)N[C@@H](Cc1ccccc1)C(=O)N[C@H](C(=O)N1CCC[C@H]1C(=O)N[C@H](C(=O)N[C@@H](CC(N)=O)C(=O)N[C@H](C(=O)NCC(=O)N[C@@H](CO)C(=O)N[C@@H](CCCCN)C(=O)N[C@@H](C)C(=O)N[C@@H](Cc1ccccc1)C(N)=O)C(C)C)[C@@H](C)O)C(C)C)C(C)C | - | . | . | - | .
CN(C)c1ccc(NC(=O)/C=C/c2c(Cl)cccc2Cl)cc1 | - | - | - | - | ?
O=C(CSCc1ccc(Cl)cc1)NCc1ccc2c(c1)OCO2 | - | 8.9µM | - | - | -
O=C(N/N=C/c1cc(Cl)cc([N+](=O)[O-])c1O)c1ccc2c(c1)OCO2 | 0.794µM | ? | - | 0.891µM | ?
CCc1ccc(-c2nn(CC(=O)NC3CCCC3)c3c2cnc2ccc(C)cc23)cc1 | . | - | . | . | -
CCc1ccc(NC(=O)CN2CCCN(S(=O)(=O)c3ccc(F)cc3)CC2)cc1 | ? | 5.01µM | - | - | -
Cc1ccc(C(=O)O/N=C(\N)c2ccccn2)c(Cl)c1 | 0.708µM | 1.12µM | - | 2.82µM | ?
COc1ccc(/C(C)=N/NC(=O)c2nnn(-c3nonc3N)c2CN(C)c2ccccc2)cc1 | ? | - | - | ? | -
N#C/C(=C/c1ccc(N2CCCCCC2)o1)c1ccc(Cl)cc1 | 7.1µM | ? | - | 7.1µM | ?
Cn1c(NC(=O)c2cccc(Cn3cc(Cl)cn3)c2)nc2ccccc21 | 1.8µM | - | - | 2.8µM | -
Cc1nc2c(O)cccc2cc1CO | 10µM | - | - | ? | -
Cc1ccc(CCNS(=O)(=O)c2ccc3c(c2)CC(C)N3C(=O)C2CCC2)cc1 (stereo not drawn) | . | ? | . | . | -
COc1ccccc1OCC(=O)N/N=C/c1c(O)ccc2ccccc12 | 2.8µM | . | . | 2.5µM | .
CCOc1ccc(Br)cc1/C=N/O | - | - | - | - | -
Cc1ccc(NS(=O)(=O)c2ccc(NC(=O)C(C)Sc3ccc(Cl)cc3)cc2)c(C)c1 (stereo not drawn) | ? | 10µM | - | ? | -
Cc1nc2nc(CNC(=O)c3cccc(F)c3)nn2c(C)c1CCC(=O)Nc1ccc(F)cc1 | . | - | . | . | -
SMILES | RORg inh | GLP-1R inv ag | GLP1R ag | VP16 counter | GLP1R cytotox
CN(C)/C=N/c1c(C#N)cnn1-c1ccc(F)c(Cl)c1 | - | . | . | - | .
Cc1cc(N2CCN(c3nc4ccccc4s3)CC2)n2ncnc2n1 | ? | - | - | 11.2µM | -
CCOC(=O)c1c(C)c(-c2ccccc2)n(CC(=O)Nc2cc(C)cc(C)c2)c1C | . | - | - | . | -
CCC[C@H]1C[C@H](C(=O)NC(C(C)Cl)C2O[C@@H](SC)C(OP(=O)(O)O)[C@@H](O)[C@@H]2O)N(C)C1 (stereo partly drawn) | - | . | - | - | .
Cc1cccc(NC(=O)c2ccccc2O)c1C | ? | - | - | 1.1µM | -
CCOC(=O)CNC(=O)c1cc2c(=O)n(CC)c3ccccc3c2s1 | . | - | - | . | -
CC(=O)n1nc(-c2ccccc2)nc1NCc1ccc(F)cc1 | - | - | - | - | -
FC(F)(F)c1cccc(Cc2noc(CN3CCC(c4ccncc4)CC3)n2)c1 | - | 2.51µM | - | ? | -
Cc1cc2c(cc1Cl)C(c1ccc3c(c1)OCO3)CC(=O)O2 (stereo not drawn) | - | . | . | - | .
COc1cc(C(=O)N2CCc3c([nH]c4ccccc34)C2c2ccc(F)cc2)cc(OC)c1OC (stereo not drawn) | . | ? | . | . | -
CCOC(=O)c1c(C)[nH]sc1=S | 6.31µM | - | - | ? | -
CCNC(=S)N/N=C(\C)c1ccc2ccccc2c1OC(F)F | 1.26µM | ? | - | 7.08µM | ?
O=C(COc1cccc(Cl)c1)NNC(=S)Nc1ccccc1 | 0.891µM | - | - | 1µM | -
O=C(CCCn1c(=S)[nH]c2cc3c(cc2c1=O)OCO3)N1CCN(c2ccccc2)CC1 | - | - | - | - | -
COc1ccc(C(=O)C2C3C4COC(O4)C(=O)C3C3C=Cc4ccccc4N32)c(OC)c1 (stereo not drawn) | ? | . | . | - | .
COC(=O)c1sccc1NC(=S)Nc1ccccc1 | 16µM | - | - | ? | -
O=C(NNC(=S)NC(=O)c1ccccc1[N+](=O)[O-])c1ccccc1[N+](=O)[O-] | - | - | - | - | -
Nc1ncc(-c2ccccc2)n1CC1CCCO1 (stereo not drawn) | 13µM | - | - | ? | -
Cc1ccsc1C(=O)N1CCC(CO)(Cc2ccccc2)CC1 | 10µM | - | - | ? | -
CCC(c1nnc(SCC(=O)Nc2nnc(-c3ccccc3)o2)n1Cc1ccccc1)N(C)C (stereo not drawn) | 8.9µM | - | - | ? | -
O=C(N/N=C/c1ccccn1)c1cccs1 | 7.1µM | ? | - | ? | ?
c1ccncc1 | - | . | . | - | .
CCNC(=O)C1(C)CCCN(Cc2ccc(Oc3ccccc3)cc2)C1 (stereo not drawn) | . | 10µM | - | . | -
Fc1ccc(C2c3cccn3CCN2C(=S)Nc2cccc(Br)c2)cc1 (stereo not drawn) | 8.9µM | -[0.307 µM] | - | ? | -[0.307 µM]
CCOc1ccc(C(=O)Nc2ccc(-c3nc4ccccc4s3)c(C)c2)cc1OCC | . | - | . | . | -
OC[C@@H](O)C(O)[C@H](O)[C@H](O)CO (stereo partly drawn) | - | . | . | - | .
Cc1ccc(-c2n[nH]c(=S)c3ccccc23)cc1 | - | - | - | - | -
Cc1ccc(C(=O)Nc2ccc3c(c2)OCCO3)c(C)c1 | 3.2µM | ? | - | 4.5µM | -
CC(c1ccco1)N(C(=O)COc1ccc(Cl)cc1)c1ccccn1 (stereo not drawn) | - | ? | - | - | -
COc1cccc(-n2cc(CN(C)Cc3nc(Cc4cccc(F)c4)no3)cn2)c1 | - | 10µM | - | - | -
